# Results from paper PMC7862700, “An all-to-all approach to the identification of sequence-specific readers for epigenetic DNA modifications on cytosine”.
# Tests used:
# Experiment in all cases: DAPPL (digital affinity profiling via proximity ligation, sequencing); 10 mM Tris-HCl pH 7.5, 50 mM NaCl, 1 mM DTT, 4% glycerol, room temperature, 30 min; GST-TFs on glutathione beads, 16-mer random dsDNA library, 0.1% formaldehyde crosslink after washing; high values mean tight binding
# FEV = target: T1, FEV (Homo sapiens, UniProt Q99581 1-238); settings: protein: recombinant; tags: N-terminal GST; dsDNA, one strand shown
# T1 sequence: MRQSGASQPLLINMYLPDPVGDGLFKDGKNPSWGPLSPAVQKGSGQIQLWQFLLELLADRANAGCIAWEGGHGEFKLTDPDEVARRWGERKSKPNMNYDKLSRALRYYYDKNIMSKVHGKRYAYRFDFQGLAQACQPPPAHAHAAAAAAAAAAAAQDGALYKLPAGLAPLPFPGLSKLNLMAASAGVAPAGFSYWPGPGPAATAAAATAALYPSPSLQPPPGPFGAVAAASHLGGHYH
# Outline: (§1)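 Human transcription factors carrying a GST fusion were produced in yeast, bound to glutathione beads, tagged with DNA barcodes and pooled together with a tag-only sample. Each pool was held with 200 nmole of a random double-stranded 16-mer DNA library in Tris/NaCl/DTT/glycerol buffer for 30 min at room temperature, then washed, crosslinked in 0.1% formaldehyde, proximity-ligated with BsaI/T4 ligase (1 h, 37 °C), PCR-amplified and sequenced on an Illumina NextSeq500. Binding signal is the read frequency of each hexamer for a given factor divided by its frequency in the tag-only sample.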
# ETV5 = ETV5 (Homo sapiens, UniProt P41161 1-510); settings: protein: recombinant; tags: N-terminal GST; dsDNA, one strand shown
# Outline: as §1
# HSF1 = HSF1 (Homo sapiens, UniProt Q00613 1-529); settings: protein: recombinant; tags: N-terminal GST; chain copies: 3; dsDNA, one strand shown
# Outline: as §1
# ELF4 = ELF4 (Homo sapiens, UniProt Q99607 1-663); settings: protein: recombinant; tags: N-terminal GST; dsDNA, one strand shown
# Outline: as §1
# ELK4 = target: T2, ELK4 (Homo sapiens, UniProt P28324-2 1-405); settings: protein: recombinant; tags: N-terminal GST; dsDNA, one strand shown
# T2 sequence: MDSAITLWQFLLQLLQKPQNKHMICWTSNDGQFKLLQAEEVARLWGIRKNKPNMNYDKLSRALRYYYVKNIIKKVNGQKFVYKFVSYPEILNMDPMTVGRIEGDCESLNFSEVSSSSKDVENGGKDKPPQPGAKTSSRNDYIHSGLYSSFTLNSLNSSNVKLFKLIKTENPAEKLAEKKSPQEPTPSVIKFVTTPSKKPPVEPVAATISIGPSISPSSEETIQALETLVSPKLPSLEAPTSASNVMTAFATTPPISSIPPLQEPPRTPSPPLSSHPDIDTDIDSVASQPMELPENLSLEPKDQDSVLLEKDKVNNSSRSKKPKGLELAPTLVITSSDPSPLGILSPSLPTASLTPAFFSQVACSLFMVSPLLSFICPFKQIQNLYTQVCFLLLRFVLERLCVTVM
# Outline: as §1
# ETV2 = target: T3, ETV2 (Homo sapiens, UniProt O00321 1-342); settings: protein: recombinant; tags: N-terminal GST; dsDNA, one strand shown
# T3 sequence: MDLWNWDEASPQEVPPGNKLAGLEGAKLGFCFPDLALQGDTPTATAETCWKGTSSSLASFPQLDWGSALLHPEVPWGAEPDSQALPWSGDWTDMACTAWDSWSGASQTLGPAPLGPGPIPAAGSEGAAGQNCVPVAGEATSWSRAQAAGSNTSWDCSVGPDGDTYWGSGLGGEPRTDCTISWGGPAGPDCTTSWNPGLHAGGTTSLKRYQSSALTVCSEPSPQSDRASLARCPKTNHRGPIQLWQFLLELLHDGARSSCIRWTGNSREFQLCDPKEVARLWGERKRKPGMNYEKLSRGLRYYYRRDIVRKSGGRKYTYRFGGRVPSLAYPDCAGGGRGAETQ
# Outline: as §1
# ELF3 = target: T4, ELF3 (Homo sapiens, UniProt P78545 1-371); settings: protein: recombinant; tags: N-terminal GST; dsDNA, one strand shown
# T4 sequence: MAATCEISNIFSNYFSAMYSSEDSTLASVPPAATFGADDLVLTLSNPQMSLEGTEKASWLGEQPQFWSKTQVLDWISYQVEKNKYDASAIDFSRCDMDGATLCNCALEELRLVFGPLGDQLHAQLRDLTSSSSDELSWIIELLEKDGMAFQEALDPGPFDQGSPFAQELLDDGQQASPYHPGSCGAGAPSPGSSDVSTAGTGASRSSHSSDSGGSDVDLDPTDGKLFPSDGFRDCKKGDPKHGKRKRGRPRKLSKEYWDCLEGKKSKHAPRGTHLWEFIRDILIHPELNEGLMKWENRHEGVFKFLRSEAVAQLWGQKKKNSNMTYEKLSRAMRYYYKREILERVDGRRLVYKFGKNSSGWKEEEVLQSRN
# Outline: as §1
# CRX = CRX (Homo sapiens, UniProt O43186 1-299); settings: protein: recombinant; tags: N-terminal GST; dsDNA, one strand shown
# Outline: as §1
# ETV1 = ETV1 (Homo sapiens, UniProt P50549 1-477); settings: protein: recombinant; tags: N-terminal GST; dsDNA, one strand shown
# Outline: as §1
# SPIC = target: T5, SPIC (Homo sapiens, UniProt Q8N5J4 1-248); settings: protein: recombinant; tags: N-terminal GST; dsDNA, one strand shown
# T5 sequence: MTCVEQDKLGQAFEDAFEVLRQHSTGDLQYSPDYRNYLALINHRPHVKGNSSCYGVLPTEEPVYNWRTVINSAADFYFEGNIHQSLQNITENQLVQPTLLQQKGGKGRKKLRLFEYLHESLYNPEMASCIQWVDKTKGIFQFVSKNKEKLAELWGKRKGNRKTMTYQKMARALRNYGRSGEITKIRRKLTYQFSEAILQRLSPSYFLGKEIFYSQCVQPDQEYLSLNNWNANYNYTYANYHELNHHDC
# Outline: as §1
# Chain of HSF1 (Q00613 whole entry): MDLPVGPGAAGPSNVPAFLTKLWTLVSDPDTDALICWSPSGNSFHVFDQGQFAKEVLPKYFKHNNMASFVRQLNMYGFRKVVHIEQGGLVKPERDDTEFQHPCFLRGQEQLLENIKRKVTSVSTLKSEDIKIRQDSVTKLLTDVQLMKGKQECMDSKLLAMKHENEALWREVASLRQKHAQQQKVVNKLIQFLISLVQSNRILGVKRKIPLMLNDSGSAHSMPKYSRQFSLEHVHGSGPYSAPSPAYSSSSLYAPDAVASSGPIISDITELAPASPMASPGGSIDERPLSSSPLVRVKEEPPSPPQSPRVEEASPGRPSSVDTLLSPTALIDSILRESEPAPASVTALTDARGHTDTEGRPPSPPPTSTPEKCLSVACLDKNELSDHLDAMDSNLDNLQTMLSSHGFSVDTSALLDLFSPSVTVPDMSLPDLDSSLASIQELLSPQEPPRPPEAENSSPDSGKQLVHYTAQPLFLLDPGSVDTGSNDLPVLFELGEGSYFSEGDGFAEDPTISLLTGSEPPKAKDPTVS
# Chain of CRX (O43186 whole entry): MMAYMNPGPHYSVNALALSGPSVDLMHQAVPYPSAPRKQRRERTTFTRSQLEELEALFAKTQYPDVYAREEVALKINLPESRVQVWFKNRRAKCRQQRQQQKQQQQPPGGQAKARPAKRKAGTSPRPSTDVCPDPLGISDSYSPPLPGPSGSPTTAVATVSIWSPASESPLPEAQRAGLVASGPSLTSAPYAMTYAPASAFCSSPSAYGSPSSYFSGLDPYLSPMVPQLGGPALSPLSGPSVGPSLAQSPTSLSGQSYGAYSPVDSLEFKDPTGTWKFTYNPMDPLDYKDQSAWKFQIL
# Chain of ETV1 (P50549 whole entry): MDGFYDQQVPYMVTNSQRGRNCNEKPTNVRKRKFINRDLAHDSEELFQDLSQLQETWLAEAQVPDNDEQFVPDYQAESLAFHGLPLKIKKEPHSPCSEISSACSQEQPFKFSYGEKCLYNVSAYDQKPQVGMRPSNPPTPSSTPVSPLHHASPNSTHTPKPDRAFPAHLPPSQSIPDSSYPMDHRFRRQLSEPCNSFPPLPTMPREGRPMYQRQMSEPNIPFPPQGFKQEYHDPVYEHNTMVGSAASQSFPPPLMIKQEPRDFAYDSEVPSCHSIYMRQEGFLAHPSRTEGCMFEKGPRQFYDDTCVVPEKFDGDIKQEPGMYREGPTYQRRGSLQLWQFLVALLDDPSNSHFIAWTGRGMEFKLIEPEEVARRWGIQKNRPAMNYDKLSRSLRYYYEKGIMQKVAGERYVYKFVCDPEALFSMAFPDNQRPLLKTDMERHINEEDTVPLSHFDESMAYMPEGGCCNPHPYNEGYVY
# Chain of ELF4 (Q99607 whole entry): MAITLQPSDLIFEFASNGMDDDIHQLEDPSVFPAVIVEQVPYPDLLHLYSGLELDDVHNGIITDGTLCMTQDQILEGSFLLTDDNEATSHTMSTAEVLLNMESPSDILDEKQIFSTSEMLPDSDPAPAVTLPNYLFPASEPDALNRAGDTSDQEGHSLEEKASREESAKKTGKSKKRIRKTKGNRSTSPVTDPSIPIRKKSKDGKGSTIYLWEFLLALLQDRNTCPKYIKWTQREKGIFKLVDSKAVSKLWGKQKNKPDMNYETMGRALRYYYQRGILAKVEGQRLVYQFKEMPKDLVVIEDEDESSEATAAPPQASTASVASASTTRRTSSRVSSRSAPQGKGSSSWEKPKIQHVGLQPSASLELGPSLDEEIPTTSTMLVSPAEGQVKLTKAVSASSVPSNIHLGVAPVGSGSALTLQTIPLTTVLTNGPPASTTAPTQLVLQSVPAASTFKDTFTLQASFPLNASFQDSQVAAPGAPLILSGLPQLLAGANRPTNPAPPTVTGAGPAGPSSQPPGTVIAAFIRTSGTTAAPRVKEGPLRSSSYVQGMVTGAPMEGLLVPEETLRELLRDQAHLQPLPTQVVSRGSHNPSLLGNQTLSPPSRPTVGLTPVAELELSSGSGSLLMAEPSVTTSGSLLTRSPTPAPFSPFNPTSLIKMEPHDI
# Chain of ETV5 (P41161 whole entry): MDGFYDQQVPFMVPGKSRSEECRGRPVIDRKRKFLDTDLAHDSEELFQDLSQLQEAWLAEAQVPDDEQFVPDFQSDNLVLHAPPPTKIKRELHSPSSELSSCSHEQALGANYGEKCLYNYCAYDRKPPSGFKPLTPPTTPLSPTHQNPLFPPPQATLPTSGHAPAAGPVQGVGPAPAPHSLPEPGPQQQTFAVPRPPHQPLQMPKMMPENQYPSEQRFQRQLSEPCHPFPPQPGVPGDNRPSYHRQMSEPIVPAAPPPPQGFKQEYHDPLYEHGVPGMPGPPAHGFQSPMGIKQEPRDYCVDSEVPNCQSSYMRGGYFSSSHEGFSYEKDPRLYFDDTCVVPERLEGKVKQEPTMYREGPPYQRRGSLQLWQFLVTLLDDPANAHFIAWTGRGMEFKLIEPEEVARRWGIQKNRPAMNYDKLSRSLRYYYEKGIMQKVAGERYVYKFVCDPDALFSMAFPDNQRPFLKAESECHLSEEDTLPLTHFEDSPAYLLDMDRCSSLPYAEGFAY
Sequence,binding signal (FEV),binding signal (ETV5),binding signal (HSF1),binding signal (ELF4),binding signal (ELK4),binding signal (ETV2),binding signal (ELF3),binding signal (CRX),binding signal (ETV1),binding signal (SPIC)
CCATTG,"1.15 fold enrichment (6-mer frequency, TF over GST control)","1.16 fold enrichment (6-mer frequency, TF over GST control)","1.07 fold enrichment (6-mer frequency, TF over GST control)","1.17 fold enrichment (6-mer frequency, TF over GST control)","1.11 fold enrichment (6-mer frequency, TF over GST control)","1.26 fold enrichment (6-mer frequency, TF over GST control)","1.07 fold enrichment (6-mer frequency, TF over GST control)","1.02 fold enrichment (6-mer frequency, TF over GST control)","1.05 fold enrichment (6-mer frequency, TF over GST control)",
TAAGCG,,"1.02 fold enrichment (6-mer frequency, TF over GST control)","1.34 fold enrichment (6-mer frequency, TF over GST control)",,,"1.05 fold enrichment (6-mer frequency, TF over GST control)","1.19 fold enrichment (6-mer frequency, TF over GST control)","1.86 fold enrichment (6-mer frequency, TF over GST control)","1 fold enrichment (6-mer frequency, TF over GST control)","1.04 fold enrichment (6-mer frequency, TF over GST control)"
CTATAG,"1.04 fold enrichment (6-mer frequency, TF over GST control)","1.1 fold enrichment (6-mer frequency, TF over GST control)","1.03 fold enrichment (6-mer frequency, TF over GST control)","1.02 fold enrichment (6-mer frequency, TF over GST control)","1.14 fold enrichment (6-mer frequency, TF over GST control)","1.27 fold enrichment (6-mer frequency, TF over GST control)","1.04 fold enrichment (6-mer frequency, TF over GST control)","1.05 fold enrichment (6-mer frequency, TF over GST control)","1.01 fold enrichment (6-mer frequency, TF over GST control)",
GTTTTA,"1.08 fold enrichment (6-mer frequency, TF over GST control)","1.07 fold enrichment (6-mer frequency, TF over GST control)","1.17 fold enrichment (6-mer frequency, TF over GST control)","1.15 fold enrichment (6-mer frequency, TF over GST control)","1.07 fold enrichment (6-mer frequency, TF over GST control)","1.1 fold enrichment (6-mer frequency, TF over GST control)","1.06 fold enrichment (6-mer frequency, TF over GST control)","1.41 fold enrichment (6-mer frequency, TF over GST control)","1.13 fold enrichment (6-mer frequency, TF over GST control)",
AGCTAA,"1.03 fold enrichment (6-mer frequency, TF over GST control)","1.06 fold enrichment (6-mer frequency, TF over GST control)","1.27 fold enrichment (6-mer frequency, TF over GST control)","1.14 fold enrichment (6-mer frequency, TF over GST control)","1.1 fold enrichment (6-mer frequency, TF over GST control)","1.01 fold enrichment (6-mer frequency, TF over GST control)","1.09 fold enrichment (6-mer frequency, TF over GST control)","1.65 fold enrichment (6-mer frequency, TF over GST control)","1.1 fold enrichment (6-mer frequency, TF over GST control)",
TAACCA,"1 fold enrichment (6-mer frequency, TF over GST control)","1.06 fold enrichment (6-mer frequency, TF over GST control)","1.16 fold enrichment (6-mer frequency, TF over GST control)","1.16 fold enrichment (6-mer frequency, TF over GST control)","1.04 fold enrichment (6-mer frequency, TF over GST control)","1.12 fold enrichment (6-mer frequency, TF over GST control)","1.1 fold enrichment (6-mer frequency, TF over GST control)","1.31 fold enrichment (6-mer frequency, TF over GST control)","1.02 fold enrichment (6-mer frequency, TF over GST control)",
TAGTGT,"1.02 fold enrichment (6-mer frequency, TF over GST control)","1.12 fold enrichment (6-mer frequency, TF over GST control)","1.15 fold enrichment (6-mer frequency, TF over GST control)","1.11 fold enrichment (6-mer frequency, TF over GST control)","1.4 fold enrichment (6-mer frequency, TF over GST control)","1.06 fold enrichment (6-mer frequency, TF over GST control)","1.21 fold enrichment (6-mer frequency, TF over GST control)","1.29 fold enrichment (6-mer frequency, TF over GST control)","1.21 fold enrichment (6-mer frequency, TF over GST control)",
ATAGCA,"1.13 fold enrichment (6-mer frequency, TF over GST control)","1.17 fold enrichment (6-mer frequency, TF over GST control)","1.02 fold enrichment (6-mer frequency, TF over GST control)","1.16 fold enrichment (6-mer frequency, TF over GST control)","1.15 fold enrichment (6-mer frequency, TF over GST control)","1.13 fold enrichment (6-mer frequency, TF over GST control)","1.25 fold enrichment (6-mer frequency, TF over GST control)","1.07 fold enrichment (6-mer frequency, TF over GST control)","1.1 fold enrichment (6-mer frequency, TF over GST control)",
TTAGGT,,"1.12 fold enrichment (6-mer frequency, TF over GST control)","1.28 fold enrichment (6-mer frequency, TF over GST control)","1.08 fold enrichment (6-mer frequency, TF over GST control)","1.26 fold enrichment (6-mer frequency, TF over GST control)","1 fold enrichment (6-mer frequency, TF over GST control)","1.15 fold enrichment (6-mer frequency, TF over GST control)","1.82 fold enrichment (6-mer frequency, TF over GST control)","1.04 fold enrichment (6-mer frequency, TF over GST control)",
ACAAAA,"1.19 fold enrichment (6-mer frequency, TF over GST control)","1.17 fold enrichment (6-mer frequency, TF over GST control)","1.09 fold enrichment (6-mer frequency, TF over GST control)","1.16 fold enrichment (6-mer frequency, TF over GST control)","1.15 fold enrichment (6-mer frequency, TF over GST control)","1.11 fold enrichment (6-mer frequency, TF over GST control)","1.04 fold enrichment (6-mer frequency, TF over GST control)","1.05 fold enrichment (6-mer frequency, TF over GST control)","1.13 fold enrichment (6-mer frequency, TF over GST control)",
AAATAG,"1.16 fold enrichment (6-mer frequency, TF over GST control)","1.2 fold enrichment (6-mer frequency, TF over GST control)","1.09 fold enrichment (6-mer frequency, TF over GST control)","1.02 fold enrichment (6-mer frequency, TF over GST control)","1.15 fold enrichment (6-mer frequency, TF over GST control)","1.06 fold enrichment (6-mer frequency, TF over GST control)","1.17 fold enrichment (6-mer frequency, TF over GST control)","1.11 fold enrichment (6-mer frequency, TF over GST control)","1.11 fold enrichment (6-mer frequency, TF over GST control)",
CTTTAG,"1.18 fold enrichment (6-mer frequency, TF over GST control)","1.1 fold enrichment (6-mer frequency, TF over GST control)","1.37 fold enrichment (6-mer frequency, TF over GST control)","1.26 fold enrichment (6-mer frequency, TF over GST control)","1.15 fold enrichment (6-mer frequency, TF over GST control)","1.23 fold enrichment (6-mer frequency, TF over GST control)","1.34 fold enrichment (6-mer frequency, TF over GST control)","1.51 fold enrichment (6-mer frequency, TF over GST control)","1.24 fold enrichment (6-mer frequency, TF over GST control)",
TACATT,"1.19 fold enrichment (6-mer frequency, TF over GST control)","1.21 fold enrichment (6-mer frequency, TF over GST control)","1.25 fold enrichment (6-mer frequency, TF over GST control)","1.24 fold enrichment (6-mer frequency, TF over GST control)","1.09 fold enrichment (6-mer frequency, TF over GST control)","1.17 fold enrichment (6-mer frequency, TF over GST control)","1.11 fold enrichment (6-mer frequency, TF over GST control)","1.25 fold enrichment (6-mer frequency, TF over GST control)","1.16 fold enrichment (6-mer frequency, TF over GST control)",
GTTTAC,"1.11 fold enrichment (6-mer frequency, TF over GST control)","1.1 fold enrichment (6-mer frequency, TF over GST control)","1 fold enrichment (6-mer frequency, TF over GST control)","1.12 fold enrichment (6-mer frequency, TF over GST control)","1.32 fold enrichment (6-mer frequency, TF over GST control)","1.11 fold enrichment (6-mer frequency, TF over GST control)","1.28 fold enrichment (6-mer frequency, TF over GST control)","1.01 fold enrichment (6-mer frequency, TF over GST control)","1.17 fold enrichment (6-mer frequency, TF over GST control)",
